# Tau fibril ThT – blocks human tau fibril formation measured by thioflavin T | 2.1% of 270,000 active | Potency, µM (series often up to 57.4 µM), actives largely listed as inhibitors | recombinant tau K18 P301L, heparin-induced fibrillization, ThT fluorescence | AID 1460; further: nearly all actives have a fitted effect of over 55% in size
# Target sequence (P10636 561-689 P618L limits assumed): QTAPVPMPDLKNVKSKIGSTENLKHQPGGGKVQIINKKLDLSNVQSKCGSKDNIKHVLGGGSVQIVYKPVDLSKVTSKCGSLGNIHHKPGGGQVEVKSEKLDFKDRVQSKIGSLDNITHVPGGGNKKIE
#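 Using a mix of unlabeled (15 uM) and Alexa 594-labeled (0.24 uM) tau K18 P301L, heparin-triggered fibrillization over 6 hr at 37 C was scored by ThT fluorescence.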
# Coupling enz – coupling enzyme interference in Giardia aldolase counter-screen; coupling enzyme system counterscreen, AmpLite Red fluorescence; activity change, negative = inhibition, % at 58.2 µM, hits read low; 0.67% of 290,000 active; AID 2472; in the data active means activity change below about -30%
#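 Counterscreen of the coupled detection system alone, without aldolase: glyceraldehyde-3-phosphate coupling enzymes plus AmpLite Red readout. Compounds at 57.5 uM final, 10 min RT preincubation, 20 min RT reaction, fluorescence 525/598 nm.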
# Tau fibril FP – blocks human tau fibril formation measured by polarization; K18 P301L tau heparin fibrillization, Alexa594 FP, 6 h; Potency, µM (top dose mostly 57.7 µM), most hits filed as inhibitors; 0.39% of 280,000 active; further: nearly all actives have a fitted effect of over 55% in size
#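 Human tau K18 […] P301L fragment, 15 uM unlabeled plus 0.24 uM Alexa 594-labeled tau (final), with compound and 20 uM heparin in 100 mM sodium acetate pH 7; 6 hr at 37 C, then Alexa 594 FP read.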
# Tau fluor cs – counter-screen for tau fibril formation inhibitors; AID 1463; tau K18 P301L (four-repeat tau fragment) Alexa594 fluorescence, heparin fibrillization; Potency, µM (highest dose often 57.7 µM); 0.93% of 280,000 active; further: nearly all actives have a fitted effect of over 55% in size
#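 Human K18 P301L tau (15 uM unlabeled plus 0.24 uM Alexa 594-labeled, final) in 100 mM sodium acetate pH 7 was mixed with compound and 20 uM heparin and incubated 6 hr at 37 C.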
# A number is an active result; 0 = inactive; ? = inconclusive; - = no result shown; [ ] = remark or other dose. Shown are actives, neighbours in structure and some others; about 2.7% of the full set was active somewhere. Unless noted, the call rests on the fitted dose curve; in most records, active means well fitted curve in the direction sought with a large enough effect; inconclusive means small, poorly fitted or top-dose-only effect, or another doubt; inactive means no such curve, though single readings can be large; an effect the other way counts as inactive or inconclusive.
SMILES,Tau fibril ThT,Coupling enz,Tau fibril FP,Tau fluor cs
O=c1c(O)cc(C2Oc3cc(O)cc(O)c3CC2O)cc2c(C3Oc4cc(O)cc(O)c4CC3O)cc(O)c(O)c12 (configuration not stated),0.501µM,-74.7,1µM,8.91µM[quencher]
CCOC(=O)/C=C(\C)Sc1cc(=O)oc2ccccc12,?,0,0,0
Cc1cc(N2CCCC2)ccc1/C=N/n1cnnc1,7.08µM,0,0,0
O=c1[nH]n2c(=O)c3c([nH]c2c1N=Nc1cccc(C(F)(F)F)c1)CCCC3,2.8µM,0,0,0
O=C(O)CC(C(=O)O)N1C(=O)/C(=C/C=C/c2ccco2)SC1=S (configuration not stated),12.6µM,0,?,0
c1ccc(-c2cc3c(ccc4nonc43)nn2)cc1,0,0,0,0
Cc1ccc2c(c1)C1C=CCC1C(C(=O)O)N2 (configuration not stated),14.1µM,0,?,?
CCOc1ccccc1NC(=O)c1nc(SC(C)C)ncc1Cl,0,-,0,0
COc1cccc(/C=N/NC(=O)c2cc3c(OC)c(OC)ccc3[nH]2)c1OC,7.9µM,0,?,?
Cc1ccc2nc(N/N=C/c3ccco3)cc(C)c2c1,18µM,0,0,?
CCCc1ccc(OCC(=O)Nc2sc3c(c2C(=O)OC)CCCCC3)cc1,?,-,0,0
CCC(C)(C(=O)NC1CCCCC1)N(Cc1cccs1)C(=O)c1ccccn1 (configuration not stated),0,0,0,0
Cc1ccc(Cl)cc1NS(=O)(=O)c1c(C)[nH]c(=O)[nH]c1=O,0,0,0,0
CC1=Nc2ccccc2/C1=C/c1nc(-c2ccc(C)s2)oc1O,2.82µM,0,0,5.01µM[quencher]
Cn1nc(NC(=O)CC23CC4CC(CC(C4)C2)C3)c2c(F)cccc21,-,0,0,0
Cc1cc(Cl)ccc1OCC(=O)OCC(=O)Nc1ccc(F)c([N+](=O)[O-])c1,?,0,?,11µM[quencher]
O=C(Nc1ccc(C(=O)OCc2cc(=O)n3c4c(sc3n2)CCCC4)cc1)c1ccc(Cl)cc1,0,-,0,0
Cc1cc(C=C2C(=O)c3ccccc3C2=O)c(C)n1-c1ccc(C(=O)O)cc1,14µM,0,0,0
O=C(Nc1ccc(Cc2ccncc2)cc1)c1ccc(Cl)c([N+](=O)[O-])c1,0,-36,0,0
CCC(=O)OCCNc1cc(Sc2nc3ccccc3s2)c2nonc2c1[N+](=O)[O-],7.9µM,0,0,?
COc1ccc(N(CC(=O)NCc2ccccc2Cl)S(=O)(=O)c2c(C)[nH]c(=O)[nH]c2=O)cc1,0,-,0,0
O=[N+]([O-])c1cccc(-c2ccc(C(=S)N3CCOCC3)o2)c1,0,0,0,0
Cc1cc2nc3c(=O)[nH]c(=O)[nH]c3nc2c([N+](=O)[O-])c1N,14µM,-30,?,?
CC(C)Oc1ccc(C(=O)N(Cc2ccco2)c2ccccn2)cc1,0,-,0,0
O=C(CCC1CCCN(C(=O)CCCc2ccccc2)C1)N1CCN(c2ccccn2)CC1 (configuration not stated),0,0,0,0
SMILES,Tau fibril ThT,Coupling enz,Tau fibril FP,Tau fluor cs
Brc1ccc(N=Nc2ccc3ccccc3n2)cc1,1.12µM,0,0,0
Cn1c(C(=O)NCCN2CCc3ccccc3C2)cc2c(=O)n(C)c3ccccc3c21,?,-30.5,0,0
CCOC(=O)c1ccc(NC(=O)Nc2ccc3c(c2)OCCO3)cc1,?,0,?,12.6µM[quencher]
Cc1c(Cl)cccc1NC(=O)C(=O)NCCc1csc(-c2ccc(C(F)(F)F)cc2)n1,0,-,0,0
O=C(C1=C(O)/C(=C/c2ccc(O)cc2)CCC1)C(F)(F)F,28µM,0,?,?
Cc1ccc(C)c(NS(=O)(=O)c2cc3c(cc2Cl)NC(=O)CO3)c1,0,-,0,14.1µM[quencher]
COc1ccc(NC(=O)CSc2nc(-c3ccc(OC)cc3)[nH]c2-c2ccc(F)cc2)cc1,0,-,0,?
CCN(CCCNC(=O)CN1N=C(c2ccc(OC)cc2)CCC1=O)c1cccc(C)c1,?,-,0,0
Cc1ccc(N2CC(NC(=O)c3ccco3)CC2=O)cc1 (configuration not stated),0,-,0,0
Cc1ccc(C)c(CN2C(=O)c3ccccc3S(=O)(=O)c3ccc(C(=O)N4CCCCC4)cc32)c1,0,-,0,0
N#C/C(=C\c1ccc(-c2ccccc2[N+](=O)[O-])o1)C(=O)Nc1nc(-c2cccs2)cs1,2.8µM,0,0,?
CCOC(=O)/C(C#N)=C1/C(=O)N(Cc2ccccc2)c2ccccc21,?,-38,0,0

# Compound activity (PubChem)
